ChEMBL document CHEMBL1961873, “Compounds: GSK PKIS; Assays: Nanosyn kinase panel” (2012)

How the values were obtained:
[1] = target: Rho-associated protein kinase 1 (Homo sapiens) (UniProt Q13464); conditions: at 1 µM;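 also: reported values are mean percent inhibition of ROCK1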
[2] = target: Rho-associated protein kinase 2 (Homo sapiens) (UniProt O75116); conditions: at 0.1 µM
[3] = target: Rho-associated protein kinase 2 (Homo sapiens) (UniProt O75116); conditions: at 1 µM
[4] = target: Ribosomal protein S6 kinase alpha-1 (Homo sapiens) (UniProt Q15418); conditions: at 0.1 µM
Sequence of Ribosomal protein S6 kinase alpha-1 (Homo sapiens) (Q15418 whole entry): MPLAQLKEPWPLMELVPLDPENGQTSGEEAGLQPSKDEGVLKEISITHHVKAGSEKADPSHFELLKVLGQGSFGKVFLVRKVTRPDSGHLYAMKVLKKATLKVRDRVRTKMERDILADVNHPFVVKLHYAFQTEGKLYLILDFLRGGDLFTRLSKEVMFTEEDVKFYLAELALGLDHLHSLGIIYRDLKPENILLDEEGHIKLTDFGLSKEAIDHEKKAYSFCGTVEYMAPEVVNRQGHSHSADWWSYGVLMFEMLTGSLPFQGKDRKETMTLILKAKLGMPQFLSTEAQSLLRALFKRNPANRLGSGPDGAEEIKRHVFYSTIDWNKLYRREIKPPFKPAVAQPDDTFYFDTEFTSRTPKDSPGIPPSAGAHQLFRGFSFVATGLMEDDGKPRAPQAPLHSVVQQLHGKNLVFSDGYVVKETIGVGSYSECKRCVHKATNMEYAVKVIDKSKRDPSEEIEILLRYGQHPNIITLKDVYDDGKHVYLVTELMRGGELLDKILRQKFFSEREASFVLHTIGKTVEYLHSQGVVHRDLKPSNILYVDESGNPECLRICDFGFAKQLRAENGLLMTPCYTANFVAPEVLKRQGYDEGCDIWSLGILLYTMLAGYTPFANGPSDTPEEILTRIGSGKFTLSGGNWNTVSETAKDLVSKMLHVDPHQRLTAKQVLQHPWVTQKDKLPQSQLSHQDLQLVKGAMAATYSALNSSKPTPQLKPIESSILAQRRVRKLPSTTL

[5] = target: Ribosomal protein S6 kinase alpha-1 (Homo sapiens) (UniProt Q15418); conditions: at 1 µM
[6] = target: Ribosomal protein S6 kinase alpha-3 (Homo sapiens) (UniProt P51812); conditions: at 0.1 µM
[7] = target: Ribosomal protein S6 kinase alpha-3 (Homo sapiens) (UniProt P51812); conditions: at 1 µM
[8] = target: Ribosomal protein S6 kinase alpha-2 (Homo sapiens) (UniProt Q15349); conditions: at 0.1 µM
Sequence of Ribosomal protein S6 kinase alpha-2 (Homo sapiens) (Q15349 whole entry): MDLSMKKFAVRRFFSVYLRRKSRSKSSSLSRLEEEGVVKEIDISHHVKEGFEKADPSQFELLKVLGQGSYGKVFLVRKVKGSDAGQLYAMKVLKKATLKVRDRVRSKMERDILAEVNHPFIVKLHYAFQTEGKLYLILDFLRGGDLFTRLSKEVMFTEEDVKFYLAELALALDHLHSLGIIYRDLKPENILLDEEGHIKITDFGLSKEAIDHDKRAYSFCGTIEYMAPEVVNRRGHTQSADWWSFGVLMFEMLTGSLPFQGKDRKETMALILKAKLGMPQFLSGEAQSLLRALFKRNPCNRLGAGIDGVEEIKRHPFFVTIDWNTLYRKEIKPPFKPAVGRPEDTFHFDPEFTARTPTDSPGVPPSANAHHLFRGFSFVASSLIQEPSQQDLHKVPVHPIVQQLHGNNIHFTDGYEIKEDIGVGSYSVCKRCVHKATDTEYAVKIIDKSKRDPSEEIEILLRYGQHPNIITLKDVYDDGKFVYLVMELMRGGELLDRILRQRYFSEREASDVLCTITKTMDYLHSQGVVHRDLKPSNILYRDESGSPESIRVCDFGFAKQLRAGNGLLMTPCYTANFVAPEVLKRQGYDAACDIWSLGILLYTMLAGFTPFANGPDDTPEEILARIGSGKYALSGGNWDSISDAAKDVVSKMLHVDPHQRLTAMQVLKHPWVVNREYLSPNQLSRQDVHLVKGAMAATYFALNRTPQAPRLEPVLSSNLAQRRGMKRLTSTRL

[9] = target: Ribosomal protein S6 kinase alpha-2 (Homo sapiens) (UniProt Q15349); conditions: at 1 µM
[10] = target: Ribosomal protein S6 kinase alpha-6 (Homo sapiens) (UniProt Q9UK32); conditions: at 0.1 µM;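 also: reported value is the mean inhibition of RSK4, from the GSK PKIS kinase inhibitor screen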
Sequence of Ribosomal protein S6 kinase alpha-6 (Homo sapiens) (Q9UK32 whole entry): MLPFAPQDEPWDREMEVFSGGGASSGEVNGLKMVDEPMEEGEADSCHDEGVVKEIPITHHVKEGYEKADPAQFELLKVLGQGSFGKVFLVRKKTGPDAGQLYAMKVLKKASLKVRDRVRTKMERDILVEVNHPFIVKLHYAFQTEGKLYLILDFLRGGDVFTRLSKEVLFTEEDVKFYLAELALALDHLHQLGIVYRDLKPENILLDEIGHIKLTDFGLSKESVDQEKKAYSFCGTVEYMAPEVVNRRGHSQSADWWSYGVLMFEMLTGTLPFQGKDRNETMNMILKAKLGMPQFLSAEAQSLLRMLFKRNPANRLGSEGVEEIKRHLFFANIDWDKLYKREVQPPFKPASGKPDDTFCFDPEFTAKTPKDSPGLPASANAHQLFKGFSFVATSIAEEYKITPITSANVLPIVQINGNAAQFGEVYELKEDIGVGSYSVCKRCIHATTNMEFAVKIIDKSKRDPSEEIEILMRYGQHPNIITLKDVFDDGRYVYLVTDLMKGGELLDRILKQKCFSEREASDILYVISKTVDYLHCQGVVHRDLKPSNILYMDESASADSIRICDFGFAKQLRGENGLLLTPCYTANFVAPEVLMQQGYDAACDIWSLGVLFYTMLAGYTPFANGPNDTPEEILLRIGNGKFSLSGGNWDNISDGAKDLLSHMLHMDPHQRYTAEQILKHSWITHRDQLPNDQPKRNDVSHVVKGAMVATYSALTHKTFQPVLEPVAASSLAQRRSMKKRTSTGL

Sequence of Rho-associated protein kinase 1 (Homo sapiens) (Q13464 2-1354 limits assumed): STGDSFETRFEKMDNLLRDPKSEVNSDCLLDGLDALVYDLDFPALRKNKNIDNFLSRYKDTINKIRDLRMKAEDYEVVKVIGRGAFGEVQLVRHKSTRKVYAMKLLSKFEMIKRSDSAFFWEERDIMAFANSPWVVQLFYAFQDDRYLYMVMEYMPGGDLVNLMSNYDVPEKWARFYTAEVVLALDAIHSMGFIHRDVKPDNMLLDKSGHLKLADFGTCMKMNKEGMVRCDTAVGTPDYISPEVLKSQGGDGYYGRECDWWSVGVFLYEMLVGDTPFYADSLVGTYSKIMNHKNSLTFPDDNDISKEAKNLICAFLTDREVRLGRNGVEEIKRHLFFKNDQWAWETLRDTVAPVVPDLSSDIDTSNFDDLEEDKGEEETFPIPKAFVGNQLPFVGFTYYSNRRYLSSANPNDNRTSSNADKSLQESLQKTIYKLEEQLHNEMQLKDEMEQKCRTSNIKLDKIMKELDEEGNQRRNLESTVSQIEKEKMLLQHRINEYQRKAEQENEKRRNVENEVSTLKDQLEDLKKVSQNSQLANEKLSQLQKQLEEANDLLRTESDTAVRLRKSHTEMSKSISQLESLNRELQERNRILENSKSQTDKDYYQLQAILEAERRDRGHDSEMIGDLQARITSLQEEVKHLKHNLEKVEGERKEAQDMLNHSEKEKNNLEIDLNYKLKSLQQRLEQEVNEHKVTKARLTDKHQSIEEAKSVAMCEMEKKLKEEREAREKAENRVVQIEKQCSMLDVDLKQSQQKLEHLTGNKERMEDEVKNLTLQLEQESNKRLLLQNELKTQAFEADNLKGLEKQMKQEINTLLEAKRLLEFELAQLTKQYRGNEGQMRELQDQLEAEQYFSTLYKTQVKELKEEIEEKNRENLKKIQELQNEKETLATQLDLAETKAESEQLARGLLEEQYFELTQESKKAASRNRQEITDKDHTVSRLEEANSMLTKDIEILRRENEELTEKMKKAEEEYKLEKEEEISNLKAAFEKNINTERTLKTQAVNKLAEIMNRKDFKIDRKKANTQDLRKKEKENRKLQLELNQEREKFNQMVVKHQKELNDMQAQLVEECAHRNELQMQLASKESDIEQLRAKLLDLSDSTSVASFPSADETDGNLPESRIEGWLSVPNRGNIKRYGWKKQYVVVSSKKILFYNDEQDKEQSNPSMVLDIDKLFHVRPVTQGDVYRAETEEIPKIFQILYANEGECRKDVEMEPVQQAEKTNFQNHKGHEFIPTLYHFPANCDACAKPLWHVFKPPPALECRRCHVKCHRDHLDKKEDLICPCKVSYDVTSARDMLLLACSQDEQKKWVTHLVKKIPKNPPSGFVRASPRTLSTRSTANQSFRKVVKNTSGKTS
Sequence of Rho-associated protein kinase 2 (Homo sapiens) (O75116 whole entry, looked up): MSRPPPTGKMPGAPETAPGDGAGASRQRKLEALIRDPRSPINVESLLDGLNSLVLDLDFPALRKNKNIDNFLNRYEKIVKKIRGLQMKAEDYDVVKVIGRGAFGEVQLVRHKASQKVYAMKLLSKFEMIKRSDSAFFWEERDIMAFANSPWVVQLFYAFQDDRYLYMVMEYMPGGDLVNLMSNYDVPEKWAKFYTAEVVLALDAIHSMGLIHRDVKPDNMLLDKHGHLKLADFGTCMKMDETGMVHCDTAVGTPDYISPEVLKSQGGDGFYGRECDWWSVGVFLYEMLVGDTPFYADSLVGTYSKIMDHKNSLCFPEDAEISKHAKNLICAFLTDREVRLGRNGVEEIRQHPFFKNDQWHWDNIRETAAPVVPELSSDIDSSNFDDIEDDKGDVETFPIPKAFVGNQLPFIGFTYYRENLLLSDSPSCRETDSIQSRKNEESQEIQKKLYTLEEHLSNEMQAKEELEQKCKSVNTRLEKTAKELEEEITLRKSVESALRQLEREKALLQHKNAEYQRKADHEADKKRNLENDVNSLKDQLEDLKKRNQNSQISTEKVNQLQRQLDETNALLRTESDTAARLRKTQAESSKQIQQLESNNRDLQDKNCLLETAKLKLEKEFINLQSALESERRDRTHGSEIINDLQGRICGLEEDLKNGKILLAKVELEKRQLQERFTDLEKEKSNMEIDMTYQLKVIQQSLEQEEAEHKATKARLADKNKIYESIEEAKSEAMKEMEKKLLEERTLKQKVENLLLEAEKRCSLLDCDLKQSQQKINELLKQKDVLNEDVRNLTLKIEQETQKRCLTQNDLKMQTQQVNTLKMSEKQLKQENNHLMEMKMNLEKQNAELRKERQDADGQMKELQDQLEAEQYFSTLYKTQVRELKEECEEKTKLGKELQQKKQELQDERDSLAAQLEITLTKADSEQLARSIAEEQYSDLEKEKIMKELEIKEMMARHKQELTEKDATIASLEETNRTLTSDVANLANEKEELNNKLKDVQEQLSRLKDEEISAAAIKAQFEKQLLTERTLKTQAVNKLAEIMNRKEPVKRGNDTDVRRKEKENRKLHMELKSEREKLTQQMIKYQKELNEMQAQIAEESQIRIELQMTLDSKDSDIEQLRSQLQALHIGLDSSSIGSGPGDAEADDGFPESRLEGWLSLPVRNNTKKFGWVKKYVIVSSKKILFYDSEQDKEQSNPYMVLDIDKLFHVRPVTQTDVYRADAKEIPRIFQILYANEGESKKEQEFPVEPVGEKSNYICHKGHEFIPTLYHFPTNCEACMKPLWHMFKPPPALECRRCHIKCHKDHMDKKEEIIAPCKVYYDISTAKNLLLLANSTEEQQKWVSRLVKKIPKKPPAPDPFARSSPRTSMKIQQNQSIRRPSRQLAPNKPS

SMILES	inhibition [1]	inhibition [2]	inhibition [3]	inhibition [4]	inhibition [5]	inhibition [6]	inhibition [7]	inhibition [8]	inhibition [9]	inhibition [10]
CCn1c(-c2nonc2N)nc2c(N3CCCC3)nccc21	22.2%	3.86%	30.6%	0.29%	7.82%	0.44%	4.5%	-0.11%	7.05%	-0.21%
CC1=C(C(=O)Nc2ccc3[nH]ncc3c2)C(c2ccc3ccccc3c2)CC(=O)N1 (stereo not drawn)		77%	84.2%	3.94%	26.4%	2.4%	21.3%	2.26%	13.7%	1.04%
COc1cc(C=NNc2ncnc3c2cnn3-c2ccccc2)ccc1O	3.41%	1.64%	8.94%	1.65%	7.83%	1.16%	6.18%	2.26%	7.02%	0.33%
CCn1c(-c2nonc2N)nc2cncc(C(=O)N3CCNCC3)c21		3.45%	4.33%	1.84%	3.1%	0.8%	-0.05%	3.17%	3.01%	1.32%
Cc1nn(C)c2cc(N(C)c3ccnc(Nc4cccc(S(N)(=O)=O)c4)n3)ccc12	2.24%	2.09%	3.32%	1.77%	3.73%	1.39%	6.38%	2.93%	4.46%	2.03%
Nc1ncnc2occ(-c3ccc(NC(=O)Nc4cccc(C(F)(F)F)c4)cc3)c12	19%	11.1%	46.9%	4.59%	33.8%	2.15%	26.1%	7.44%	52.9%	-0.29%
CCn1c(-c2nonc2N)nc2cnc(Oc3cccc(NC(=O)c4ccc(OCCN5CCOCC5)cc4)c3)cc21		90%	90.5%	26.1%	70.6%	12.2%	54.6%	15.6%	61%	2.18%
COc1cc2ncn(-c3cc(O[C@H](C)c4ccccc4Cl)c(C(N)=O)s3)c2cc1OC	3.85%	4.45%	13.6%	3.9%	18.7%	3.39%	16.4%	2.9%	10.6%	3.57%
Nc1nc(-c2ccc3c(c2)C(=Cc2cc(Br)c(O)c(Br)c2)C(=O)N3)cs1	-0.02%	-0.52%	2.2%	-0.32%	4.1%	-0.26%	1.6%	-0.77%	1.44%	-0.07%
CCCN1CCC=C(c2ccc(Nc3nc(Nc4ccccc4C(N)=O)c4cc[nH]c4n3)c(C)c2)C1	8.96%	2.53%	12.8%	19.8%	54.6%	9.39%	39.4%	3.72%	19.2%	11.7%
NC(=O)c1cccc(Nc2nccc(Nc3cccc4[nH]ncc34)n2)c1	7.57%	1.22%	13.4%	-0.17%	7.69%	-0.11%	8.36%	-1.89%	2.72%	0.56%
CCCN1CCC(Oc2cc(Nc3nc(Nc4cccc(F)c4C(N)=O)c4cc[nH]c4n3)c(OC)cc2Cl)CC1	8.85%	1.22%	7.48%	0.01%	7.33%	0.89%	3.26%	-0.12%	0.95%	1.35%
COc1ccc(-c2coc3ncnc(N)c23)cc1	3.53%	3.52%	1.94%	1.72%	0.94%	1.05%	1.66%	2.4%	2.21%	1.93%
CC1=C(C(=O)Nc2ccc3[nH]ncc3c2)C(c2ccc(Cl)c(Cl)c2)CC(=O)N1 (stereo not drawn)	91.8%	71.2%	89.9%	3.44%	23.6%	1.88%	18.9%	0.64%	13.2%	0.12%
Cc1cc(O)cc(C)c1/C=C/c1cncc(-c2nn[nH]n2)c1	1.86%	2.66%	2.33%	2.97%	1%	1.94%	1.24%	3.53%	3.85%	2.1%
CCn1c(-c2nonc2N)nc2cncc(C(=O)N3CC[C@H](N)C3)c21		74.9%	83.5%	44.6%	75.8%	31.3%	69.9%	18.3%	65.9%	6.13%
COc1cc2ncn(-c3cc(O[C@@H](C)c4ccccc4Cl)c(C(N)=O)s3)c2cc1OC	3.27%	3.27%	5.4%	1.94%	4.51%	1.79%	5.13%	3.03%	6.66%	1.81%

SMILES	inhibition [1]	inhibition [2]	inhibition [3]	inhibition [4]	inhibition [5]	inhibition [6]	inhibition [7]	inhibition [8]	inhibition [9]	inhibition [10]
CCn1c(-c2nonc2N)nc2c(C#CC(C)(C)O)nc(CN3CCCC3)cc21	0.94%	0.14%	1.51%	2.05%	1.13%	1.08%	2.37%	-0.08%	0.59%	0.28%
COc1cc2ncn(-c3cc(OCc4ccccc4Cl)c(C(N)=O)s3)c2cc1OC	0.6%	-0.16%	2.11%	0.91%	3.5%	0.95%	7.69%	1.46%	8.47%	2.26%
COc1ccccc1Nc1ncc(-c2ccccc2)o1	3.7%	4.07%	3.77%	0.8%	23.5%	-0.3%	0.19%	3.05%	4.52%	0.08%
COc1ccc2cc(-c3c(-c4ccncc4)nc(-c4ccc([S+](C)[O-])cc4)n3C)ccc2c1 (stereo not drawn)	0.63%	2.12%	-0.11%	0.79%	0.09%	1.33%	0.81%	2.14%	3.12%	0.84%
NS(=O)(=O)c1cccc(-c2ccc3c(NC(=O)C4CC4)n[nH]c3c2)c1	1.53%	0.53%	2.48%	0.46%	3.07%	0.8%	2.45%	-0.89%	0.27%	-0.55%
CCn1c(-c2nonc2N)nc2c(C#CC(C)(C)O)nc(OC[C@@H](N)c3ccccc3)cc21	37%	7.79%	45.9%	2.16%	21.4%	3.04%	26.8%	0.98%	12.9%	2.62%
COc1cc(C)c(NC(=O)CN(C)C)cc1Nc1nc(Nc2cccc(F)c2C(N)=O)c2cc[nH]c2n1	11.4%	1.26%	7.68%	9.42%	40.7%	4.6%	23.1%	1.22%	11.5%	3.59%
CC(=O)Nc1cccc(C#Cc2cncnc2Nc2ccc(OCc3cccc(F)c3)c(Cl)c2)n1	1.22%	3.13%	6.65%	3.35%	5.09%	1.72%	4.03%	-1.11%	0.12%	0.1%
O=C1Nc2ccc(C(=O)c3ccco3)cc2C1=Cc1cc(Cl)c(O)c(Cl)c1	7.03%	2.19%	12.1%	3.17%	11.9%	0.85%	6.32%	1.45%	9.07%	1.47%
O=C(Nc1n[nH]c2nc(-c3ccco3)c(Br)cc12)C1CC1	0.97%	0.99%	-0.88%	1.12%	-0.1%	0.52%	-0.3%	1.97%	2.85%	0.15%
CC1=C(C(=O)Nc2ccc3[nH]ncc3c2)C(c2ccc(F)cc2)NC(=O)N1 (stereo not drawn)		64.1%	74.5%	2.36%	15.7%	2.28%	11.2%	2.36%	7.93%	2.07%
COc1ccc(-c2ccncc2)cc1C(N)=O	4.76%	3.14%	6.03%	2.42%	4.51%	1.67%	4.1%	3.52%	5.01%	2.25%
Cc1cccc(-c2n[nH]cc2-c2ccc3ncccc3n2)n1	-0.22%	0.72%	-0.18%	-0.36%	0.1%	1.16%	1.24%	0.29%	1.84%	0.98%
Cn1cc(C=C2C(=O)Nc3cccnc32)c2ccccc21	5.28%	2.47%	8.3%	0.08%	5.16%			1.73%	7.9%	2.64%
N#Cc1c(NC(=O)c2cccc3ccccc23)sc2c1CCCC2	2.34%	1.81%	1.22%	1.91%	0.22%	1.01%	0.5%	2.55%	2.14%	1.14%
[O-][S+]1CCN(Cc2ccc(-c3ccc4ncnc(Nc5ccc(OCc6ccccc6)c(F)c5)c4c3)o2)CC1	1.51%	0.14%	0.33%	-0.15%	-0.56%	-0.51%	-0.78%	1.48%	1.83%	0.96%
CS(=O)(=O)CCNCc1ccc(-c2ccc3ncnc(Nc4ccc(OCc5cccc(F)c5)c(C(F)(F)F)c4)c3c2)o1	1.61%	3.57%	4.82%	2.12%	2.08%	1.34%	1.93%	2.39%	2.88%	1.6%
